Experimental findings from PubChem BioAssay (NCATS) are described below.

Records with an inconclusive call do not appear. Where a call stands in place of a potency, no number is given. Calls of active or inactive are those of the source. The call rests on the fitted dose curve; in most records, active means well fitted activation curve with a large enough effect; inconclusive means small, poorly fitted or top-dose-only effect; inactive means no such curve, though single readings can be large or run the other way.

The target in the test is Rap guanine nucleotide exchange factor 3 (Homo sapiens) (UniProt O95398). Briefly: Confirmatory qHTS for agonist of cAMP-regulated guanine nucleotide exchange factor 3 (EPAC1) (AID 1645881).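 Further: EPAC1 catalysed release of BODIPY-GDP from Rap1B seen as fluorescence loss; nearly all actives have a fitted effect of over 75% in size.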 The settings on record: EPAC1 Rap1B BODIPY-GDP exchange fluorescence; series mostly up to 154 µM. (In qHTS, concentration-response curves come from the screen itself.)
Rap guanine nucleotide exchange factor 3 (Homo sapiens), sequence (O95398 whole entry, looked up): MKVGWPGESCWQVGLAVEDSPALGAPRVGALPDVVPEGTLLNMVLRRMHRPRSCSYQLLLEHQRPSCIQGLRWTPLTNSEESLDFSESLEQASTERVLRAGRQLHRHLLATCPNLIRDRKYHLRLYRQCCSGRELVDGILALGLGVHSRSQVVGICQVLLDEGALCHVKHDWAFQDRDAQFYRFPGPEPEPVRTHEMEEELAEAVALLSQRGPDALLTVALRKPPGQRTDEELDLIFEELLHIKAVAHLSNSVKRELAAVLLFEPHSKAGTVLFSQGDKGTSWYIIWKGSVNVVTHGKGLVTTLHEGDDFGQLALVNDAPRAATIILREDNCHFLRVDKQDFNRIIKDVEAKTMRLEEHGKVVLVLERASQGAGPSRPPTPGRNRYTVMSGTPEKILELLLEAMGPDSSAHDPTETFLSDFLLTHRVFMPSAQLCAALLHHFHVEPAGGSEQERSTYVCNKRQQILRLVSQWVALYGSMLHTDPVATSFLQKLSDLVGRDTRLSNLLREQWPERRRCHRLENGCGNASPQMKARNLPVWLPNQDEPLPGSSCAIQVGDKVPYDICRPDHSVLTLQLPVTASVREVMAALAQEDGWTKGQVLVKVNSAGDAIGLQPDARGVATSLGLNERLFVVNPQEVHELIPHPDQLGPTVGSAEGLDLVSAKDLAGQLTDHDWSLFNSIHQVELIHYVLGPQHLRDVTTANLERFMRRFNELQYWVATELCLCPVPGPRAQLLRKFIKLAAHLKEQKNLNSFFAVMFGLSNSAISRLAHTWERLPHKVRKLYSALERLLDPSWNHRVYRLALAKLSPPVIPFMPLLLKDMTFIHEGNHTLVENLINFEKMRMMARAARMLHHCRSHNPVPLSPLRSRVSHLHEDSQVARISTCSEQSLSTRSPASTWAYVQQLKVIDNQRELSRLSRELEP
As to `CCCCCC(=O)N1c2ccccc2C(C)(c2ccccc2)CC1(C)C` (stereo not given), the Potency result is “inactive”. Take `CCCCn1c(CNC(=O)C23CC4CC(CC(C4)C2)C3)nnc1SCC(=O)Nc1nnc(C)s1`: the Potency result was “inactive”. For `O=S(=O)(c1ccc2nc(-c3ccco3)c(-c3ccco3)nc2c1)N1CCOCC1` the value was “inactive”. `CC(C)(C)Cc1c(-c2ccco2)nc2ccc(Cl)cn12`: the Potency result was “inactive”. For `CC1CN(C(=O)c2ccc(-c3cccc(C(F)(F)F)c3)o2)CC(C)O1` (stereo not given) the value was “inactive”. For `O=C(CSc1nccn1Cc1ccc(Cl)cc1)Nc1ccc2c(c1)OCO2` the value was “inactive”.

With `FC(F)(F)c1cccc(CN2CCC(c3cc(-c4cccs4)n[nH]3)CC2)c1`, the Potency entry is “inactive”. To `O=C(COC(=O)c1cccc(NS(=O)(=O)c2ccc(F)c(F)c2)c1)NC(=O)NC1CCCC1` belongs “inactive”. As to `O=C(NCc1ccc(OC(F)(F)F)cc1)C1CC(c2ccccc2C(F)(F)F)=NO1` (stereo not given), the Potency entry is “inactive”. To `Cc1cc2c(cc1C)C(c1ccccc1OC(C)C)CC(=O)N2` (stereo not given) belongs “inactive”. Consider `CCN(Cc1ccccc1)S(=O)(=O)c1cc2c3c(c1)CCN3C(=O)CC2`, for which the Potency result was “inactive”. `O=C(O)CCCC(=O)N1CCN(c2nc(-c3ccccc3Cl)c3cc(Br)ccc3n2)CC1`: the Potency entry was “inactive”. For `COCc1nc2ccccc2n1Cc1ccc(C(C)(C)C)cc1` the value was “inactive”; for `CC(C)(C)c1ccc(C(=O)N2CCCC(c3nc4c(nnn4Cc4cccc(F)c4)c(=O)[nH]3)C2)cc1` (stereo not given), “inactive”. For `Nc1cc(OC(=O)c2cccs2)nn1S(=O)(=O)c1ccc(F)cc1` the value was “inactive”; for `CC(C)CCNC(=O)c1onc(CSc2ccccn2)c1C(=O)NCCC(C)C`, “inactive”; for `NC(CSC(c1ccccc1)(c1ccccc1)c1cccc2ccccc12)C(=O)O` (stereo not given), “inactive”. For `COc1ccc(N2C(=O)CSC23C(=O)N(Cc2cccc(C(F)(F)F)c2)c2ccccc23)cc1` (stereo not given) the value was “inactive”; for `CC1=CCC[C@@H]2[C@@](C)(CC/C(C)=C/C(=O)O)[C@H](C)CC[C@@]12C`, “inactive”; for `CC1Sc2ccc(C#N)cc2N(Cc2cccc(C(F)(F)F)c2)C1=O` (stereo not given), “inactive”.

Turning to `C/C(=N\NS(=O)(=O)c1ccc(C(C)(C)C)cc1)c1ccccc1`, the Potency result is “inactive”. To `O=C(O)CN1C(=O)/C(=C\c2ccccc2OCc2ccc(Cl)cc2)SC1=S` belongs “inactive”; to `C=CCNC(=O)c1oc2ccc(S(=O)(=O)N(CC)CC)cc2c1C`, “inactive”; to `Nc1ccc(N2CCCCC2)c2nonc12`, “inactive”. To `O=C(O)c1cccc(Nc2ccc([N+](=O)[O-])c3nonc23)c1` belongs “inactive”; to `CCCc1[nH]c2ccc(C(=O)OC)cc2c1CCC`, “inactive”. For the molecule `COc1ccc(C2CC(=O)c3c(O)cc(O)cc3O2)c(CC=C(C)C)c1OC` (stereo not given), the Potency result is “inactive”.

Consider `C=CC(C)N1C(=O)S/C(=C\c2ccc(N3CCOCC3)cc2C)C1=O` (stereo not given), for which the Potency entry is “inactive”. For the molecule `CC(C)(C)OC(=O)N1CCC(c2c(C(=O)NCCN3CCC(Cc4ccccc4)CC3)cnn2-c2cccc(Cl)c2)CC1`, the Potency entry is “inactive”. To `CCCCOC(=O)C1=C(C)Nc2nnnn2C1c1ccccc1Cl` (stereo not given) belongs “inactive”. Regarding `CCCC(=O)NC(c1ccc(C)cc1)c1ccc2cccnc2c1O` (stereo not given), the Potency result was “inactive”.

`CCc1ccc2c(c1)NC(=O)C2(C)Cc1ccc(C(F)(F)F)o1` (stereo not given): the Potency entry is “inactive”. For `Cc1ccc(NS(=O)(=O)c2cccc(C(=O)OCC(=O)NCc3ccco3)c2)cc1` the value was “inactive”; for `CCc1nc2ccc(C(=O)Nc3ccc(NC(C)=O)cc3)cn2c1N(C)CCC(C)C`, “inactive”; for `CC(C)C(=O)Nc1nc2c(s1)CC(C(C)(C)C)CC2` (stereo not given), “inactive”.

On to `CCC(C)(C)c1ccc(OCC(=O)N(C)C)c(C(C)(C)CC)c1`, for which the Potency entry is “inactive”.

For `C[C@H](CO)N1C[C@H](C)[C@@H](CN(C)Cc2ccc(Cl)c(Cl)c2)Oc2c(NC(=O)CCC(F)(F)F)cccc2C1=O`, the Potency entry was “inactive”. Consider `C/C=C/C(=O)Nc1cccc(C2=NOC3(C2)C[C@@H](C(N)=O)N(C(=O)/C(C)=C/C)C3)c1` (stereo not given in full), for which the Potency entry was “inactive”.

Take `Cc1ccnc(NC(=O)C2CCN(S(=O)(=O)c3cccc(C(F)(F)F)c3)CC2)c1`: the Potency entry was “inactive”. Regarding `CCC/C=C/c1ccc(CN2C(CC(C)C)C(=O)N(Cc3cn(Cc4ccco4)nn3)CCS2(=O)=O)cc1` (stereo not given), the Potency entry was “inactive”.
